The record followed here is ChEMBL document CHEMBL3433997, “St. Jude Leishmania screening dataset” (2016).

Type in all cases: functional
Assay [1] concerns the target Solute carrier family 2, facilitated glucose transporter member 1 (Homo sapiens) (UniProt P11166). Briefly: ST_JUDE_LEISH: Cytotoxicity at 2uM final concentration against transgenic Leishmania Mexicana promastigotes LmGLUT1 that are glucose transport deficient and complemented with the human glucose transporter GLUT1. Activity is measured by DNA content using SYBR green in vitro.

Assay [2] addresses Hexose transporter 1 (Plasmodium falciparum) (UniProt O97467). Briefly: ST_JUDE_LEISH: Cytotoxicity at 2uM final concentration against transgenic Leishmania Mexicana promastigotes LmPfHT that are glucose transport deficient and complemented with the Plasmodium falciparum hexose transporter. Activity is measured by DNA content using SYBR green in vitro.
The target in assay [3] is Glucose transporter (Leishmania mexicana) (UniProt O61059). Briefly: ST_JUDE_LEISH: Cytotoxicity at 2uM final concentration against transgenic Leishmania Mexicana promastigotes LmGT2 that are glucose transport deficient and complemented with the L. Mexicana glucose transporter 2. Activity is measured by DNA content using SYBR green in vitro.

Sequence of Solute carrier family 2, facilitated glucose transporter member 1 (Homo sapiens) (P11166 whole entry): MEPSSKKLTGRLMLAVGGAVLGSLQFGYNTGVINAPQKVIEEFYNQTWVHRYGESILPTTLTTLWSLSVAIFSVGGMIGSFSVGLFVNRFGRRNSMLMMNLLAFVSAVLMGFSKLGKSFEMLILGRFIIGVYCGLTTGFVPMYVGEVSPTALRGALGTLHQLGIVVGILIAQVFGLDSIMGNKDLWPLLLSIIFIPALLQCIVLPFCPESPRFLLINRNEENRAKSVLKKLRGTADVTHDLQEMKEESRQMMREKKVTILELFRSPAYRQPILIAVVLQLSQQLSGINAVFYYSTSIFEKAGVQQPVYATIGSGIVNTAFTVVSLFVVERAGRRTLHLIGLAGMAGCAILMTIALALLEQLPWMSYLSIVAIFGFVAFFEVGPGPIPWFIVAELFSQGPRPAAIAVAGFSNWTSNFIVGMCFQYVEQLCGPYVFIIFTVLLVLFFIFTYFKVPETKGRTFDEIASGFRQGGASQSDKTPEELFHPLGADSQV

As to `Cc1cc2c(cc1C(F)(F)F)N(C(=O)Nc1cc(C(=O)NCCN(C)C)cc(C(F)(F)F)c1)CC2`, the inhibition in assay [1] is 4.3%; in assay [2], 2.66%; in assay [3], 3.69%.
On the same counts, the results for `COc1ccccc1CNc1ncc(-c2ccsc2)c(-c2nccs2)n1` are 0.14%, 0.8% and -0.05%.
For `O=C(N[C@H]1CCN(Cc2ccc(OC3CCN(Cc4ccccc4)CC3)c(Cl)c2)C1)c1ccc(Cl)c(Cl)c1`, in that order: 0.44%, 2.06% and 1.75%.
With `CC(C)C1c2ccc(O)cc2CC2C(=O)N(C3CCCCC3)C(=O)N21` (stereo not drawn), the values for the inhibition in assay [1], in assay [2] and in assay [3] were -1.04%, -1% and -0.94%, respectively.
Consider `O=C(Nc1cc(F)cc(F)c1)N1CCOC(CCN2CCC(c3ccccc3)CC2)(c2ccc(Cl)c(Cl)c2)C1` (stereo not drawn), for which the inhibition is 4.27% in assay [1], 2.5% in assay [2] and 2.87% in assay [3].
On the same counts, the results for `COc1ccc2nc3cc(Cl)ccc3c(NCCCN3CCNCC3)c2c1` are 3.27%, 3.25% and 2.39%.
Regarding `O=C(Nc1cccc(-c2ccc(CN3CCCC3)cc2)c1)c1cccc(F)c1`, the inhibition in assay [1] is -0.49%; in assay [2], 1.18%; in assay [3] it was 0.62%.
Regarding `Cc1c(CCNC(=O)CCCN2CC(C)CC(C)C2)c2ccccc2n1C` (stereo not drawn), the inhibition in assay [1] amounted to 1.14%; in assay [2] it was 3.38%; in assay [3], 3.01%.
With `COc1cc(Cc2cnc(N)nc2N)cc(OCCCCC2SC(=O)NC2=O)c1OC` (stereo not drawn), the inhibition in assay [1] was 2.3%; in assay [2], 0.84%; in assay [3] it was 1.34%.
For `O=C(NCC1CCC(C(=O)O)CC1)c1ccc(/C=C/C(=O)N2CCc3ccccc3C2c2ccc3c(c2)OCO3)cc1` (stereo not drawn), in that order: -0.02%, 1.62% and 0.31%.
For `OCCNc1nc(Nc2ccccc2)nc2ccccc12`, in that order: 8.68%, 7.01% and 2.07%.
As to `O=C(Nc1cccnc1)c1cc(-c2cc(Cl)ccc2O)n[nH]1`, the results for the inhibition in assay [1], in assay [2] and in assay [3] were 2.55%, 2.47% and 3.15%, respectively.
Turning to `CCC1(CC)CN(c2ccccc2)c2ccc(O)cc2S(=O)(=O)C1CC(C)C` (stereo not drawn), the inhibition in assay [1] is 0.72%; in assay [2], 0.32%; in assay [3] it was 0.3%.
Regarding `O=C(Nc1ccc(OC2CCN(Cc3ccc(F)cc3)CC2)c(Cl)c1)c1cccs1`, the inhibition is 2.99% in assay [1], 0.38% in assay [2] and 8.58% in assay [3].
For `Oc1ccc2[nH]c(-c3cccc(F)c3)nc2c1CNCc1ccccc1`, in that order: 9.11%, 3.29% and 2.86%.
On to `Cc1nc2cc(/C=C/C(=O)NC3CCC(CCN4CCc5ccc(C#N)cc5CC4)CC3)ccc2[nH]1` (stereo not drawn), for which the figures for the inhibition in assay [1], in assay [2] and in assay [3] were 3.09%, 2.24% and 3.19%, respectively.
Take `CN(CCN(C)C(=O)NCc1ccccc1)C(=O)NCc1ccccc1`: the inhibition in assay [1] was found to be 3.05%; in assay [2] it was 3.69%; in assay [3] it was 3.75%.
Regarding `Cn1c(NCc2cc(F)cc3c2OCOC3)nc2cc(Nc3ccnc(Nc4cccc(CS(C)(=O)=O)c4)n3)ccc21`, the figures for the inhibition in assay [1], in assay [2] and in assay [3] were -1.66%, 1.11% and 1.18%, respectively.
Turning to `Fc1cccc(Nc2nc(NCc3ccc(OCc4ccccc4)cc3)nc(Nc3cccc(F)c3)n2)c1`, the inhibition in assay [1] was 11.8%; in assay [2], 9.09%; in assay [3] it was 8.22%.
With `O=C(N[C@@H](CC1CCCCC1)C(=O)NCCN1CCOCC1)c1ccc(O)c(-c2ccc(Cl)c(Cl)c2)c1`, the inhibition in assay [1] was -0.52%; in assay [2] it was 1.41%; in assay [3] it was 0.27%.
With `Cc1cccc(C)c1CNc1ccnc2ccccc12`, the inhibition is 1.11% in assay [1], 2.91% in assay [2] and 6.9% in assay [3].
For `COc1ccc(Cl)cc1-c1nc(C(=O)NCCN2CCCCC2)c(C(C)C)s1`, in that order: -3.64%, -0.2% and 3.06%.
With `CC(Nc1ccnc2cc(Cl)ccc12)c1ccc(S(N)(=O)=O)cc1` (stereo not drawn), the inhibition in assay [1] was -1.53%; in assay [2], 1.3%; in assay [3], 2.92%.
On to `CCc1ccc(S(=O)(=O)Nc2ccc(CCN(C)C3CCN(C)CC3)cc2)cc1`, for which the inhibition came to 3.75% in assay [1], 3.41% in assay [2] and 2.27% in assay [3].
For the compound `CCCNC(=O)CN1CN(c2ccccc2)C2(CCN(C(=O)c3ccc(C(C)(C)C)cc3)CC2)C1=O`, the inhibition in assay [1] is -0.42%; in assay [2], 1.19%; in assay [3], -0.87%.
On to `Cc1noc(C)c1-c1cccc(CNCc2ccc(-c3ccc(-c4nc5cccc(C)c5[nH]4)cc3)cc2)c1`, for which the inhibition is 2.03% in assay [1], 0.15% in assay [2] and -0.62% in assay [3].
Regarding `c1cc(Nc2nc(-c3ccc(-c4csc(Nc5ccncc5)n4)cc3)cs2)ccn1`, the inhibition in assay [1] was -1.93%; in assay [2] it was -1.56%; in assay [3] it was -1.05%.
As for `Cc1cc(N[C@@H](CC(C)C)C(=O)Nc2ccccc2)nc(Nc2ccccc2)n1`, the results for the inhibition in assay [1], in assay [2] and in assay [3] were 1.17%, -0.52% and -0.1%, respectively.
On to `O=[N+]([O-])c1ccc(Nc2nc(N/N=C/c3cccc(O)c3)nc(N3CCCC3)n2)cc1`, for which the inhibition amounted to 3.46% in assay [1], 3.1% in assay [2] and 1.31% in assay [3].
For `N=C(NCCCc1ccccc1)c1cccc(C(=N)NCCCc2ccccc2)n1`, in that order: -0.39%, -1.1% and -0.17%.
On the same counts, the results for `COc1ccc(NC(=O)Nc2ccc(C)c(-c3ccc(C(=O)NCCN4CCCC4)cc3)c2)cc1` are -1.56%, -2.24% and -2.87%.
For `O=C(NC1CCCCCC1)C1CCCN(C(=O)c2ccc(O)c(-c3ccc(Cl)c(Cl)c3)c2)C1` (stereo not drawn), in that order: 3.16%, 2.31% and 2.57%.
With `COc1ccc(-c2onc(C(F)(F)F)c2-c2cc3ccccc3o2)c(O)c1`, the inhibition in assay [1] came out at 0.61%; in assay [2], 0.82%; in assay [3], 0.58%.
Turning to `Cc1ccc(NC(=O)c2ccc(CN3CCCN(CCC(C)C)CC3)cc2)cc1F`, the inhibition in assay [1] amounted to 7.11%; in assay [2], 7.04%; in assay [3] it was 9.05%.
For the compound `O=[N+]([O-])c1ccccc1C=NN=c1cc[nH]c2ccccc12`, the figures for the inhibition in assay [1], in assay [2] and in assay [3] were -2.55%, 1.68% and -0.01%, respectively.
Consider `CCNc1cc(C)nc(Nc2ccc(NC(=O)C3CCCC3)cc2)n1`, for which the inhibition was determined as 8.61% in assay [1], 6.7% in assay [2] and 3.57% in assay [3].
